Screens (PubChem BioAssay)
The full list was thinned out, with hits kept by preference.
TbREL1 primary – TbREL1 RNA ligase inhibitors, primary screen, biochemical, FRET fluorescence | TbREL1 RNA ligation | 89,000 tested, 0.49% active | inhibition, % at 9.66 µM | RNA-editing ligase 1, mitochondrial (Trypanosoma brucei brucei), P86926;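 active = inhibition above the mean inhibition across all screened compounds plus 3 SD, cut at about 11% in these data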;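 also: 0% = plate median of test wells and 100% = NSC42067 control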
Target sequence (P86926 whole entry, looked up): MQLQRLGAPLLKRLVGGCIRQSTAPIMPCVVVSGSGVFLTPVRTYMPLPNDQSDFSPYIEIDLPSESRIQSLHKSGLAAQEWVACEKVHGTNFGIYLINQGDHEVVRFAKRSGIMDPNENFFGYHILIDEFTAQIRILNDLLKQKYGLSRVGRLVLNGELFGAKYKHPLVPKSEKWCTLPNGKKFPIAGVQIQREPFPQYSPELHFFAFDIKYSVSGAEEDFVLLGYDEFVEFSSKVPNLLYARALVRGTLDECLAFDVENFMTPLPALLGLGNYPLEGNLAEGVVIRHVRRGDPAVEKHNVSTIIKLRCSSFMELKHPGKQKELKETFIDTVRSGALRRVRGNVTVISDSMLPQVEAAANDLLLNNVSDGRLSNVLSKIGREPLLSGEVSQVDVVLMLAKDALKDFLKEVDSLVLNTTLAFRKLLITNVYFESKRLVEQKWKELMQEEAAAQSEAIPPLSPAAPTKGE
TbREL1 confirm – TbREL1 RNA ligase inhibitors, confirmation, biochemical, FRET fluorescence, triplicate; shares compounds with TbREL1 primary; TbREL1 RNA ligation; inhibition, % at 9.66 µM; 390 tested, 37% active; AID 1117282, 2014;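 active = mean inhibition across replicates above a set limit taken from the earlier primary screen, cut at about 11% in these data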;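 also: 0% = REL1 with substrate and DMSO and 100% = REL1 plus control inhibitor NSC42067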
The depositor's hits bear a star.

SMILES	TbREL1 primary	others
COC(=O)C1=C(c2ccc(S(C)(=O)=O)cc2)C[C@@H]2CC[C@H]1N2C(=O)NC1CCCCC1	-1
CCN1CCN(C(=O)Cc2c(C)n(C(=O)c3ccc(Cl)cc3)c3ccc(OC)cc23)CC1	-5
CC(C)(C)C(=O)N1Cc2cc(-c3cccc(F)c3)ccc2-n2nncc2C1	-2
C[C@@H]1COc2cc(N3CCN(C)CC3)ccc2S(=O)(=O)N1	-2
O=P(O)(Oc1ccccc1)OC(c1ccccc1)C(F)(F)C(F)(F)F (stereo not drawn)	1
COC(=O)c1c(N)n(Cc2ccc(OC)cc2)c2nc3ccccc3nc12	0
Cc1ccc(-n2c(C)cc(/C=C3/C(=O)NC(=O)N(Cc4ccco4)C3=O)c2C)cc1	-1
O=C1NC(=O)C(=Cc2ccc(-c3ccc(F)cc3O)o2)C(=O)N1	16*	TbREL1 confirm=15*
CC1c2ccccc2-n2nncc2CN1C (stereo not drawn)	2
COc1cccc(C2(C#N)CCN(C)CC2)c1	-2
Fc1ccc(N2Cc3ccccc3-n3nncc3C2)cc1	-1
CCCCNC(=O)c1c(N)n(CCCOC)c2nc3ccccc3nc12	12*	TbREL1 confirm=34*
c1ccc2c(CNC3CCCCCC3)c[nH]c2c1	3
Cc1cc(/C=C2\C(=O)NC(=O)N(Cc3ccco3)C2=O)c(C)n1-c1ccc(C(=O)O)cc1	16*	TbREL1 confirm=3
O=C(OCc1ccccc1)N1CCC2CC1c1cc(N3Cc4ccccc4-n4nncc4C3)ccc12 (stereo not drawn)	0
O=C(Cn1ccc2ccccc2c1=O)NCC(=O)N1CCC2(CC1)OCCO2	11*
CCCC(C)n1[nH]c(=O)c2c1NC(=O)CSC2c1ccccc1 (stereo not drawn)	1
C=C(C=O)CC1CC(O)[C@]2(C)OC3CC4OC5C[C@]6(C)O[C@]7(C)CCC8OC9C[C@]%10(C)OC%11C(C)=CC(=O)OC%11CC%10OC9C[C@@H](C)C8OC7CC6O[C@]5(C)C/C=C\C4OC3CC2O1 (stereo partly drawn)	0
COC(=O)C1=C(c2cc3ccccc3o2)C[C@@H]2CC[C@H]1N2C(=O)NCc1ccc(F)cc1	-1
O=C(CCCCCn1c(=S)[nH]c2ccccc2c1=O)N1CCC2(CC1)OCCO2	-6
CCCNC(=O)N1[C@H]2CC[C@@H]1C(C(=O)OC)=C(c1ccc(OC(F)(F)F)cc1)C2	-2
CSCCC(N=Cc1c(O)n(-c2ccc(Cl)cc2)c(=O)[nH]c1=O)C(=O)OC(C)(C)C (stereo not drawn)	-4
Cc1cc(N2CCNC[C@@H]2C)ccc1N1CCN[C@H](C)C1	1
Nc1c(C(=O)OCC2CCCO2)c2nc3ccccc3nc2n1Cc1cccs1 (stereo not drawn)	4
Cc1ccc(-c2ccc(=O)n(CC(=O)N3CCC4(CC3)OCCO4)n2)cc1	1
CCC(C)NC(=O)c1c(N)n(CCCOC)c2nc3ccccc3nc12 (stereo not drawn)	44*	TbREL1 confirm=36*
Cc1cc(N2CCNC[C@H]2C)ccc1N1CCN[C@@H](C)C1	-1
COCCOC(=O)c1c(N)n(Cc2ccc(OC)cc2)c2nc3ccccc3nc12	0
CCC(C)NC(=O)c1c(N)n(CC2CCCO2)c2nc3ccccc3nc12 (stereo not drawn)	37*	TbREL1 confirm=29*
CCCSc1nc(O)c(CC)c(=O)n1C(C)CC (stereo not drawn)	-3
